mHTT-CaM PPI inh: inhibitors of human mutant huntingtin-calmodulin interaction; inhibition, % at 15 µM; AID 1671202; 190,000 tested, 3.6% active; AlphaScreen His-mHTT/GST-CaM binding, luminescence;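 further: 0% = both proteins with DMSO and 100% = one protein alone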
Pf apPOL inh: Pf-apPOL DNA polymerase inhibition; inhibition, % at 10 µM; 210,000 tested, 0.25% active; Recombinant Pf-apPOL, molecular beacon fluorescence, 1.5 h
Starred values were filed as active, the others as inactive; i = inactive; x = no result shown; + = active, no number; ! = not active in a repeat. This excerpt belongs to a sample that is enriched for hits. No stated cut-off is given here; in the data, active means inhibition above about 50%; inactive means the rest.

SMILES | mHTT-CaM PPI inh | Pf apPOL inh
COc1ccccc1/C=C/C1=NC(=C/c2ccc(Cl)c(Cl)c2)/C(=O)O1 | 19 | -6
Cc1c(C(=O)n2nnc3ccccc32)cccc1[N+](=O)[O-] | 25 | -3
CCC(=O)N(Cc1ccco1)C1CC(=O)N(c2ccc(Br)cc2)C1=O (centres undefined) | 5 | -5
COc1ccc(N2C(c3ccsc3)=Cc3cc4c(cc3C2c2c[nH]c3ccccc23)OCO4)cc1 (centres undefined) | 70* | -9
COc1cc(OC)c(N2C(=O)CCC2(C)C(=O)NC2CCCC2)cc1Cl (centres undefined) | -6 | 6
COc1ccc(Cl)cc1S(=O)(=O)n1nnc2ccccc21 | 18 | -1
COCCCNC(=O)c1cnn2c(C)c(Cc3ccc(Cl)cc3)c(C)nc12 | 90* | -14
CCOc1cc2c(c([N+](=O)[O-])c1)NC(c1cccc([N+](=O)[O-])c1)C1CC=CC21 (centres undefined) | 41 | 3
O=S1(=O)N=C(N/N=C/c2ccccn2)c2ccccc21 | + | x
Cc1ccc(S(=O)(=O)N(C)C(F)F)cc1 | -1 | -8
CCn1ccc2sc(C)c(C(=O)N3CCN(c4ccccc4)CC3)c2c1=O | 59* | -7
O=C(Cc1ccccc1)Nc1ccc(S(=O)(=O)N2CCCC2)cc1 | 1 | -8
Clc1cccc(C2CC(c3ccc(I)cc3)Nc3ncnn32)c1 (centres undefined) | 51* | -3
Cc1ccc(-n2c(O)cnc2Nc2nc(C)cc(C)n2)cc1 | 2 | 24
COc1ccc(-c2c3c(=O)n(C)c(=O)n(C)c3cn2-c2cc(C)c(C)cc2N)cc1 | 50 | 68*
O=C(NCc1cccc(C(F)(F)F)c1)C1CCN(c2cncnc2N2CCCC2)CC1 | 63* | 3
COc1ccc(C=C2Oc3cc(OC(=O)C(C)C)ccc3C2=O)cc1OC | 62* | -5
CCOc1ccccc1NC(=O)CCN1CCN(C2c3ccccc3-c3ccccc32)CC1 | 57* | 0
CCCSc1nnc2c(n1)OC(c1cccc(O)c1)Nc1ccccc1-2 (centres undefined) | 3 | 12
O=c1c2ccccc2c(-c2ccc(F)cc2)nn1-c1cc(N2CCOCC2)ccc1[N+](=O)[O-] | 35 | 0
O=C(COc1ccc(Cl)cc1)N1CCC2(CC1)Nc1ccccc1-n1cccc12 | 93* | -2
COc1cc(/C=C2\C(=O)Nc3ccc(F)cc32)cc(OC)c1OC | 16 | -7
CC1CCC(N2CCN(Cc3ccccc3)CC2)CC1 (centres undefined) | -2 | 4
O=[N+]([O-])c1cccc(C2Nc3c(Cl)cccc3C3C=CCC32)c1 (centres undefined) | 75*! | -1
CCc1cc(-c2[nH]ncc2Oc2ccc(Cl)cc2)c(O)cc1O | 100* | 0
SMILES | mHTT-CaM PPI inh | Pf apPOL inh
O=C(c1cccnc1)N1CCN(S(=O)(=O)c2ccc([N+](=O)[O-])cc2)CC1 | 4 | 2
COC(=O)C1=C(C(=O)OC)SC2(S1)C(C(=O)OC)=C(C(=O)OC)SC1=C2c2cc(OC)ccc2NC1(C)C | 63* | x
COc1ccccc1N1CCN(c2ncnc3sc(C(=O)O)c(C)c23)CC1 | 3 | 1
CC12CC3CC(C1)CC(NC(=O)c1ccccn1)(C3)C2 | -16 | -5
O=C(Cn1c(=O)oc2ccccc21)NCC1(O)CCc2ccccc21 (centres undefined) | -12 | -1
CN(C)c1ccc(N=C2C=CC(=O)C=C2)cc1 | 95* | x
COc1ccccc1Nc1nc(-c2sc(C)nc2C)cs1 | -6 | 5
COc1ccc(/C=C2/SC(=Nc3ccccc3Cl)NC2=O)cc1 | 43 | -1
Cn1nc(COCc2ccccc2F)c2c1CCN(C(=O)c1ccc(Cl)cc1)C2 | 14 | -6
NC(=O)c1ccc(N=c2oc3ccc(Br)cc3cc2C(N)=O)cc1 | 10 | 4
CC1=NN(C(=O)c2ccccc2Cl)C(O)(c2ccc(Cl)cc2)C1 (centres undefined) | 15 | -6
N#C/C(=C\c1cn[nH]c1-c1ccccc1)c1nn(CCO)c(N)c1C#N | 5 | -3
COC(=O)CNS(=O)(=O)c1ccc(Cl)cc1 | -1 | -8
O=[N+]([O-])c1ccc(-n2ccc3ccccc32)cc1 | 21 | -8
O=C(Nc1ccc(F)cc1F)C1CC(=O)N(CCc2c[nH]c3ccc(F)cc23)C1 (centres undefined) | 15 | -2
CC(C)(C)c1ccccc1OCC(O)CN1CCN(c2ccccc2)CC1 (centres undefined) | 99* | -1
CCc1nc2c(NC(=O)c3cc(F)cc(F)c3)cccn2n1 | -6 | -3
